From PubChem BioAssay AID1159580 (chemical genetic matrix, 2015)
The campaign covered roughly 5,500 compounds. About 2,000 (36%) were called active. Another 18% or so got no clear call; they are omitted. Cut-off read from the data, not from the text of the source: active = normalized growth mostly below about 0.91 (no sharp cut-off); inconclusive = no clear call, values can overlap the other calls; inactive = mostly above about 0.92. The list shows a part of the results.

Experiment: chemical genetic growth profiling, strain panel (AID 1159580);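 note: tested at 20 µM; growth read once vehicle control cultures reached saturation at 30 °C; 1 = growth at the plate median or of vehicle wells; lower values mean less growth of the strain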
Conditions: growth OD

Measured: normalized growth

Oc1cccc(O)c1
inactive: S. cerevisiae deletion strains, locus YJR066W, strain TOR1, active compounds read low 0.971 | S. cerevisiae deletion strains, locus YJR075W, strain HOC1, active compounds read low 1.01 | S. cerevisiae deletion strains, locus YKL009W, strain mrt4, active compounds read low 0.98 | S. cerevisiae deletion strains, locus YKL068W, active compounds read low 0.997 | S. cerevisiae deletion strains, locus YKL085W, strain MDH1 (second series), active compounds read low 0.994 | S. cerevisiae deletion strains, locus YKL085W, strain MDH1, active compounds read low 0.994 | S. cerevisiae deletion strains, locus YKL160W, strain elf1, active compounds read low 1.02 | S. cerevisiae deletion strains, locus YKL190W, strain CNB1, active compounds read low 1.01 | S. cerevisiae deletion strains, locus YKR001C, strain vps1, active compounds read low 0.98 | S. cerevisiae deletion strains, locus YKR026C, strain gcn3, active compounds read low 0.967 | S. cerevisiae deletion strains, locus YKR091W, strain srl3, active compounds read low 0.979 | S. cerevisiae deletion strains, locus YLL001W, strain dnm1, active compounds read low 0.993 | S. cerevisiae deletion strains, locus YLL026W, active compounds read low 1.01 | S. cerevisiae deletion strains, locus YLL041C, strain sdh2, active compounds read low 0.979 | S. cerevisiae deletion strains, locus YLR027C, strain aat2, active compounds read low 0.992 | S. cerevisiae deletion strains, locus YLR039C, strain RIC1, active compounds read low 1.01 | S. cerevisiae deletion strains, locus YLR058C, strain SHM2, active compounds read low 1.01 | S. cerevisiae deletion strains, locus YLR102C, strain apc9, active compounds read low 0.993 | S. cerevisiae deletion strains, locus YLR113W, strain HOG1, active compounds read low 1.01 | S. cerevisiae deletion strains, locus YLR221C, strain rsa3, active compounds read low 0.962 | S. cerevisiae deletion strains, locus YLR258W, strain gsy2, active compounds read low 0.956 | S. cerevisiae deletion strains, locus YLR262C, strain YPT6 (second series), active compounds read low 1 | S. cerevisiae deletion strains, locus YLR262C, strain YPT6, active compounds read low 1.02 | S. cerevisiae deletion strains, locus YLR268W, strain sec22, active compounds read low 0.974 | S. cerevisiae deletion strains, locus YLR320W, strain mms22, active compounds read low 0.944 | S. cerevisiae deletion strains, locus YLR330W, strain CHS5, active compounds read low 1.01 | S. cerevisiae deletion strains, locus YLR342W, strain FKS1 (second series), active compounds read low 0.995 | S. cerevisiae deletion strains, locus YLR342W, strain FKS1, active compounds read low 1 | S. cerevisiae deletion strains, locus YLR357W, strain rsc2, active compounds read low 0.977 | S. cerevisiae deletion strains, locus YLR370C, strain arc18, active compounds read low 0.992 | S. cerevisiae deletion strains, locus YLR371W, strain rom2, active compounds read low 0.992 | S. cerevisiae deletion strains, locus YLR384C, strain iki3, active compounds read low 0.997 | S. cerevisiae deletion strains, locus YLR418C, strain cdc73, active compounds read low 0.961 | S. cerevisiae deletion strains, locus YML016C, strain PPZ1, active compounds read low 1 | S. cerevisiae deletion strains, locus YML032C, strain rad52, active compounds read low 0.983 | S. cerevisiae deletion strains, locus YML120C, strain ndi1, active compounds read low 0.986 | S. cerevisiae deletion strains, locus YML124C, strain tub3, active compounds read low 0.991 | S. cerevisiae deletion strains, locus YMR058W, strain fet3, active compounds read low 0.972 | S. cerevisiae deletion strains, locus YMR078C, strain ctf18, active compounds read low 0.989 | S. cerevisiae deletion strains, locus YMR125W, strain sto1, active compounds read low 0.932 | S. cerevisiae deletion strains, locus YMR129W, active compounds read low 0.974 | S. cerevisiae deletion strains, locus YMR205C, strain PFK2, active compounds read low 0.991 | S. cerevisiae deletion strains, locus YMR223W, strain ubp8, active compounds read low 0.991 | S. cerevisiae deletion strains, locus YMR231W, strain pep5, active compounds read low 0.985 | S. cerevisiae deletion strains, locus YMR263W, strain SAP30, active compounds read low 1.01 | S. cerevisiae deletion strains, locus YMR307W, strain GAS1, active compounds read low 0.989 | S. cerevisiae deletion strains, locus YNL067W, strain RPL9B, active compounds read low 1.02 | S. cerevisiae deletion strains, locus YNL071W, strain lat1, active compounds read low 0.969 | S. cerevisiae deletion strains, locus YNL183C, strain NPR1, active compounds read low 0.951 | S. cerevisiae deletion strains, locus YNL209W, strain ssb2, active compounds read low 0.973 | S. cerevisiae deletion strains, locus YNL233W, strain BNI4, active compounds read low 1.01 | S. cerevisiae deletion strains, locus YNL248C, strain rpa49, active compounds read low 0.957 | S. cerevisiae deletion strains, locus YNL250W, strain rad50, active compounds read low 0.985 | S. cerevisiae deletion strains, locus YNL271C, strain bni1, active compounds read low 0.991 | S. cerevisiae deletion strains, locus YNL298W, strain CLA4, active compounds read low 0.978 | S. cerevisiae deletion strains, locus YNL307C, strain MCK1, active compounds read low 0.988 | S. cerevisiae deletion strains, locus YNL322C, strain KRE1 (second series), active compounds read low 0.967 | S. cerevisiae deletion strains, locus YNR049C, strain mso1, active compounds read low 0.971 | S. cerevisiae deletion strains, locus YNR052C, strain pop2, active compounds read low 0.99 | S. cerevisiae deletion strains, locus YOL006C, strain TOP1, active compounds read low 1.03 | S. cerevisiae deletion strains, locus YOL012C, strain htz1 0.68 | S. cerevisiae deletion strains, locus YOL147C, strain pex11, active compounds read low 0.995 | S. cerevisiae deletion strains, locus YOR001W, strain rrp6, active compounds read low 1.01 | S. cerevisiae deletion strains, locus YOR061W, strain CKA2, active compounds read low 1.01 | S. cerevisiae deletion strains, locus YOR069W, strain VPS5, active compounds read low 1 | S. cerevisiae deletion strains, locus YOR070C, strain gyp1, active compounds read low 0.979 | S. cerevisiae deletion strains, locus YOR080W, strain dia2, active compounds read low 0.987 | S. cerevisiae deletion strains, locus YOR083W, strain WHI5, active compounds read low 0.986 | S. cerevisiae deletion strains, locus YOR106W, strain vam3, active compounds read low 0.983 | S. cerevisiae deletion strains, locus YOR136W, strain idh2, active compounds read low 0.988 | S. cerevisiae deletion strains, locus YOR144C, strain elg1, active compounds read low 0.98 | S. cerevisiae deletion strains, locus YOR184W, strain ser1, active compounds read low 0.977 | S. cerevisiae deletion strains, locus YOR231W, strain MKK1, active compounds read low 1.02 | S. cerevisiae deletion strains, locus YOR265W, strain rbl2, active compounds read low 0.987 | S. cerevisiae deletion strains, locus YOR270C, strain vph1, active compounds read low 0.969 | S. cerevisiae deletion strains, locus YOR290C, strain snf2, active compounds read low 0.922 | S. cerevisiae deletion strains, locus YOR316C, strain cot1, active compounds read low 0.995 | S. cerevisiae deletion strains, locus YPL051W, strain arl3, active compounds read low 1 | S. cerevisiae deletion strains, locus YPL055C, strain LGE1, active compounds read low 1.03 | S. cerevisiae deletion strains, locus YPL078C, strain atp4, active compounds read low 1 | S. cerevisiae deletion strains, locus YPL106C, strain sse1, active compounds read low 0.926 | S. cerevisiae deletion strains, locus YPL240C, strain hsp82, active compounds read low 0.995 | S. cerevisiae deletion strains, locus YPL241C, strain CIN2, active compounds read low 1.01 | S. cerevisiae deletion strains, locus YPL256C, strain CLN2, active compounds read low 1.06 | S. cerevisiae deletion strains, locus YPR119W, strain clb2, active compounds read low 0.959 | S. cerevisiae deletion strains, locus YPR141C, strain kar3, active compounds read low 0.988 | S. cerevisiae deletion strains, locus YPR163C, strain tif3, active compounds read low 0.993 | S. cerevisiae deletion strains, locus YPR167C, strain met16, active compounds read low 0.995 | S. cerevisiae deletion strains, strain wtn01, active compounds read low 0.979 | S. cerevisiae strains, strain wild type, active compounds read low 1
